In article PMC4081100, “A DNA-binding-site landscape and regulatory network analysis for NAC transcription factors in Arabidopsis thaliana”:

Tests used:
Assay in all cases: universal protein binding microarray (PBM); transcription factors of Arabidopsis thaliana; high values mean tight binding
[1] = biological target: T1, GST-ANAC092(1-176) (Arabidopsis thaliana, UniProt Q9FKA0 1-176); details: protein: recombinant; tags: GST; chain copies: 2; dsDNA, one strand shown
T1 sequence: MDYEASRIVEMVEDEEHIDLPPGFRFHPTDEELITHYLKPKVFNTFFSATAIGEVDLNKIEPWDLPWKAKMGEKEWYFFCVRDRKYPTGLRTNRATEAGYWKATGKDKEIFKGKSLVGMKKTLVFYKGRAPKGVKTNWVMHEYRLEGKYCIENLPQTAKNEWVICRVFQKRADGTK
Procedure, shortened: (§1)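 Each value is a normalised enrichment score (E-score) describing binding. The GST-tagged proteins, NAC-domain, full-length or DNA-binding-domain, were induced in cells (zinc-finger proteins with zinc acetate added) and purified on glutathione–Sepharose 4B. They were applied at 200 to 500 nM final, in duplicate, to double-stranded custom all-10-mer Agilent 4 × 180K arrays, and gapped and ungapped 8-mers were scored.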

[2] = biological target: GST-NTL6(1-168) (Arabidopsis thaliana, UniProt Q9SCK6 1-168); details: protein: recombinant; tags: GST; chain copies: 2; dsDNA, one strand shown
GST-NTL6(1-168), sequence (Q9SCK6 1-168): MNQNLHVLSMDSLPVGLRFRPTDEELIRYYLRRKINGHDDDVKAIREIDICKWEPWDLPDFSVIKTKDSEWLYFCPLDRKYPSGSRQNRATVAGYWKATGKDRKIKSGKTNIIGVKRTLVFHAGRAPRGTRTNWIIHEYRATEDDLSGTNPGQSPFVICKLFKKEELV
Procedure, shortened: as §1

[3] = biological target: T2, GST-ANAC019 NAC domain (Arabidopsis thaliana, UniProt Q9C932 14-162); details: protein: recombinant; tags: GST; chain copies: 2; dsDNA, one strand shown
T2 sequence: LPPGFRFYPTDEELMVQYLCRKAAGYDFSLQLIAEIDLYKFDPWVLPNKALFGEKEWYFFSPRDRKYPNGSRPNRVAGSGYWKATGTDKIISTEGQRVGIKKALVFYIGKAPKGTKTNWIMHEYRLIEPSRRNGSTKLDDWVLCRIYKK
Procedure, shortened: as §1

[4] = biological target: T3, GST-ANAC055(1-171) (Arabidopsis thaliana, UniProt Q9LDY8 1-171); details: protein: recombinant; tags: GST; chain copies: 2; dsDNA, one strand shown
T3 sequence: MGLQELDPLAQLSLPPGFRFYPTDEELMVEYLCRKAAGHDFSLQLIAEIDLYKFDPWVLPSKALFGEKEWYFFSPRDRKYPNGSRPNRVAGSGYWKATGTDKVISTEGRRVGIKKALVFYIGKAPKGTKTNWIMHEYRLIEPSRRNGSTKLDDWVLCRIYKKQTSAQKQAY
Procedure, shortened: as §1

[5] = biological target: T4, GST-ATAF1 NAC domain (Arabidopsis thaliana, UniProt Q39013 7-158); details: protein: recombinant; tags: GST; chain copies: 2; dsDNA, one strand shown
T4 sequence: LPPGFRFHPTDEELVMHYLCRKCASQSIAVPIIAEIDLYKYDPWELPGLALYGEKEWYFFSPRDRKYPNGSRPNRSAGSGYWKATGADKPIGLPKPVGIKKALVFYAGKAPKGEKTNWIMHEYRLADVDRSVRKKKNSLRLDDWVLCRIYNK
Procedure, shortened: as §1

[6] = biological target: T5, GST-ANAC092(1-285) full length (Arabidopsis thaliana, UniProt Q9FKA0 1-285); details: protein: recombinant; tags: GST; chain copies: 2; dsDNA, one strand shown
T5 sequence: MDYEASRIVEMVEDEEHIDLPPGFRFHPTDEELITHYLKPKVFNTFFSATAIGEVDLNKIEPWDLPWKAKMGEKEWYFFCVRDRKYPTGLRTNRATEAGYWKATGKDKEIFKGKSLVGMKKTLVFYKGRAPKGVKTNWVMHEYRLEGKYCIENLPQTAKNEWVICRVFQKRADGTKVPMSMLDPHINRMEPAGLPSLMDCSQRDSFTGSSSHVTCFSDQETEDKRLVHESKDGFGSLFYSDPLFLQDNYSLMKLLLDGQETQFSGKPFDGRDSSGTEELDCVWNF
Procedure, shortened: as §1

[7] = biological target: T6, GST-NAP(1-166) (Arabidopsis thaliana, UniProt O49255 1-166); details: protein: recombinant; tags: GST; chain copies: 2; dsDNA, one strand shown
T6 sequence: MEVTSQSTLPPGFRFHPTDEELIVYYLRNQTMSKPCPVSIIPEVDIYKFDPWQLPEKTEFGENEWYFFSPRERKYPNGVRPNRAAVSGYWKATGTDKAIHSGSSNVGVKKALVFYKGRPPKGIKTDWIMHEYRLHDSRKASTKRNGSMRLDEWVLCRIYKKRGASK
Procedure, shortened: as §1

[8] = biological target: T7, GST-NST2(1-184) (Arabidopsis thaliana, UniProt Q9M274 1-184); details: protein: recombinant; tags: GST; chain copies: 2; dsDNA, one strand shown
T7 sequence: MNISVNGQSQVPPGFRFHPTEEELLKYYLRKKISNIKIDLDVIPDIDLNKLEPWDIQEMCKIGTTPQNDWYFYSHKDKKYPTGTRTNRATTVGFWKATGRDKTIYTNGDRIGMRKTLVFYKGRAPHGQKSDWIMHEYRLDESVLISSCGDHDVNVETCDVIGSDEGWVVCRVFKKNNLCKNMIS
Procedure, shortened: as §1

[9] = biological target: T8, GST-NTL8 NAC domain (Arabidopsis thaliana, UniProt Q9XIN7 14-156); details: protein: recombinant; tags: GST; chain copies: 2; dsDNA, one strand shown
T8 sequence: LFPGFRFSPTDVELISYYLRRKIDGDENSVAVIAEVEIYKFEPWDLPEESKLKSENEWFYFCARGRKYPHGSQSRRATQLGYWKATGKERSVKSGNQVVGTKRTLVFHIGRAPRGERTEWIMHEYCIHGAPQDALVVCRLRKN
Procedure, shortened: as §1

[10] = biological target: T9, GST-SND1(1-203) (Arabidopsis thaliana, UniProt Q9LPI7 1-203); details: protein: recombinant; tags: GST; chain copies: 2; dsDNA, one strand shown
T9 sequence: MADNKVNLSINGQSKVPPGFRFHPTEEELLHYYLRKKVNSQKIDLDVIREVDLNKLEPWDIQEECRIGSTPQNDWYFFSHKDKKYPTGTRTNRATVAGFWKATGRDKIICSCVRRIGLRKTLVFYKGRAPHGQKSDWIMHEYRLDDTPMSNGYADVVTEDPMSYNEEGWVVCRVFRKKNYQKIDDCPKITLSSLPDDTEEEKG
Procedure, shortened: as §1

[11] = biological target: T10, GST-VND3 NAC domain (Arabidopsis thaliana, UniProt Q9FH59 12-162); details: protein: recombinant; tags: GST; chain copies: 2; dsDNA, one strand shown
T10 sequence: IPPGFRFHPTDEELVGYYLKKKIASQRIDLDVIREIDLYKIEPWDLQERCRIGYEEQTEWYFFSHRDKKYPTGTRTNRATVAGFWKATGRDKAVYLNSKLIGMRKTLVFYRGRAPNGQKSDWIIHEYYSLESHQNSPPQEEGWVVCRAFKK
Procedure, shortened: as §1

[12] = biological target: T11, GST-VND7 NAC domain (Arabidopsis thaliana, UniProt Q9C8W9 9-158); details: protein: recombinant; tags: GST; chain copies: 2; dsDNA, one strand shown
T11 sequence: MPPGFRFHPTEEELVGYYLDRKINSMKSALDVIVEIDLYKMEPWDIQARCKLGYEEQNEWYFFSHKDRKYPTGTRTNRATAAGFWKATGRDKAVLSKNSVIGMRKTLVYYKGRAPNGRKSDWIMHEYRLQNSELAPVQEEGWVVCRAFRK
Procedure, shortened: as §1

[13] = biological target: GST-WRKY1(266-371) (Arabidopsis thaliana, UniProt Q9SI37 266-371); details: protein: recombinant; tags: GST; dsDNA, one strand shown
GST-WRKY1(266-371), sequence (Q9SI37 266-371): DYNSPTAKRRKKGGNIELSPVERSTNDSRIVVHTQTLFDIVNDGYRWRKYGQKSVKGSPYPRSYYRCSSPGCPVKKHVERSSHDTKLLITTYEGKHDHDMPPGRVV
Procedure, shortened: as §1

Sequence	binding signal [1]	binding signal [2]	binding signal [3]	binding signal [4]	binding signal [5]	binding signal [6]	binding signal [7]	binding signal [8]	binding signal [9]	binding signal [10]	binding signal [11]	binding signal [12]	binding signal [13]
ATTTCCCC	0.143 E-score	0.221 E-score	0.13 E-score	0.101 E-score	0.0697 E-score	0.175 E-score	0.0823 E-score	0.17 E-score	0.428 E-score	0.199 E-score	0.205 E-score	0.153 E-score	0.116 E-score
AAGTAAGT	0.249 E-score	0.412 E-score	0.189 E-score	0.164 E-score	0.199 E-score	0.259 E-score	0.135 E-score	0.181 E-score	0.267 E-score	0.282 E-score	0.217 E-score	0.135 E-score	0.2 E-score
ACTAAGTA	0.177 E-score	0.429 E-score	0.19 E-score	0.216 E-score	0.192 E-score	0.126 E-score	0.125 E-score	0.252 E-score	0.116 E-score	0.258 E-score	0.279 E-score	0.218 E-score	0.0999 E-score
ACGTCAAA	0.333 E-score	0.0817 E-score	0.262 E-score	0.245 E-score	0.176 E-score	0.372 E-score	0.194 E-score	0.261 E-score		0.361 E-score	0.252 E-score	0.25 E-score	0.421 E-score
ACACGACA	0.421 E-score	0.0953 E-score	0.452 E-score	0.438 E-score	0.339 E-score	0.417 E-score	0.36 E-score	0.19 E-score	0.0912 E-score	0.14 E-score	0.399 E-score	0.424 E-score	0.0821 E-score
